Data as given in ChEMBL document CHEMBL3433997, “St. Jude Leishmania screening dataset” (2016).

Molecular target: Glucose transporter (Leishmania mexicana) (UniProt O61059)
Assay: ST_JUDE_LEISH: Cytotoxicity at 2uM final concentration against transgenic Leishmania Mexicana promastigotes LmGT2 that are glucose transport deficient and complemented with the L. Mexicana glucose transporter 2. Activity is measured by DNA content using SYBR green in vitro
Format: functional

| SMILES | inhibition [%] |
| --- | --- |
| N#Cc1ccc(N2C[C@@H](OCc3ccccc3)C[C@H]2C(=O)NCCC(c2ccccc2)c2ccccc2)c2ccccc12 | 3.78 |
| O=C(Nc1ccc(SC(F)(F)F)cc1)Nc1ccnc2ccccc12 | -2.28 |
| CN(C)CCCOc1ccc(CN2CC[C@H](NC(=O)c3ccc(Cl)c(Cl)c3)C2)cc1Cl | 8.69 |
| OC[C@H](Nc1nc(C(Oc2ccccc2)c2ccccc2)nc2[nH]ncc12)c1ccccc1 (stereo not given in full) | 4.96 |
| O=C(Nc1ccc2c(c1)CCN2C1CCN(Cc2cccc(C(F)(F)F)c2)C1)c1ccco1 (stereo not given) | -0.47 |
| COC(=O)c1cccc(OCCNC2CCN(C[C@H](O)c3ccnc4ccc(OC)cc34)CC2)c1 | 0.25 |
| O=C(CSc1nc2ccccc2c(=O)n1C1CC1)Nc1cc(C(F)(F)F)ccc1Cl | 2.43 |
| N=C(N)NC(=O)Nc1cc(Br)c(Br)c(Br)c1 | 1.74 |
| CCOc1cc(Cc2cnc(N)nc2N)cc(OCC)c1OCC | 9.33 |
| CCCCCCCCOc1c(OCC)cc(Cc2cnc(N)nc2N)cc1OCC | 2.94 |
| O=C(Nc1ccc(C(F)(F)F)cc1)c1ccc(S(=O)(=O)NCC2CCCN(CC3CCCCC3)C2)cc1 (stereo not given) | 1.65 |
| CCc1nc2nc(C)cc(Nc3cc(C)cc(C)c3)n2n1 | 3.36 |
| O=C(NC1CC1)c1ccc(N2CCC(Oc3ccc(F)cc3)CC2)nc1 | 1.42 |
| CS(=O)(=O)Nc1ccc(-c2cnc3[nH]cc(-c4ccc(C(=O)O)cc4)c3c2)cc1 | 8.74 |
| O=C(Nc1cccc(CN2CCCN(Cc3cccc(O)c3)CC2)c1)c1ccc(Cl)c(Cl)c1 | 13.8 |
| CC1(C)NC(N)=NC(=N)N1OCc1cccc(Cl)c1Cl | 2.46 |
| O=[N+]([O-])c1c(O)nc2c(c1O)CCC2 | 4.11 |
| COc1ccc(N2CCN(CCCCNC(=O)c3ccc(NC(=O)c4ccc(Cl)cc4)cc3)CC2)c(C)c1 | 9.07 |
| COc1ccc(CNCc2ccc(-c3ccc(-c4nc5cccc(C)c5[nH]4)s3)cc2)cc1 | 12.6 |
| C=CC[C@H](C[C@H](O)[C@H](Cc1ccccc1)NC(=O)c1ccc(-c2cccnn2)cc1)C(=O)NC1CCCCC1 | -1.31 |

| SMILES | inhibition [%] |
| --- | --- |
| CCN(CCNC(=O)Nc1cc(C(F)(F)F)cc(C(F)(F)F)c1)c1cccc(C)c1 | 5.45 |
| CN(CCCCNC(=O)/C=C/c1ccccc1)C1CC2(CCN(C(=O)OC(C)(C)C)CC2)c2ccccc21 (stereo not given) | 1.67 |
| CC(C)c1cccc(OCC2CCN(c3ccc(C(=O)Nc4ccccc4)cn3)CC2)c1 | 9.04 |
| FC(F)(F)COc1c(CNCCCCCCNCc2ccc3ccccc3c2OCC(F)(F)F)ccc2ccccc12 | 104 |
| CNc1cc(-c2ccc3ccnc(N)c3c2)nc(N)n1 | -3.58 |
| COc1ccc2nccc([C@@H](O)CN3CCC(NC(=O)c4ccc5cc[nH]c5c4)CC3)c2c1 | 1.32 |
| COc1cccc(CCc2cccc(CNC(C)=O)c2)c1 | 5.68 |
| COc1c(CNCCCCCCNCc2c(OC)c(OC)c3ccccc3c2OC)c(OC)c2ccccc2c1OC | 56.7 |
| CCCCCCn1c(Sc2ccc(C#N)c([N+](=O)[O-])c2)nnc1-c1ccccc1 | 6.76 |
| COc1ccccc1C(=O)Nc1cccc(N2CCC(NCc3ccc(-n4cccn4)cc3)CC2)c1 | 5.84 |
| CC(C)c1cc2c(ccc3nc(N)nc(N)c32)[nH]1 | 8.49 |
| CN1CCN(S(=O)(=O)c2ccc3nccc(Nc4ccc(Oc5ccccc5)cc4)c3c2)CC1 | -1.4 |
| COc1ccc(-c2ccc(NC(=O)c3ccc(C#N)cc3)cc2)cc1CN(C)CCO | 1.59 |
| CN(C)Cc1ccc(-c2cc3c(-c4ccc(CN(C)C)cc4)ccnc3[nH]2)cc1 | 2.4 |
| CCCC(=O)Nc1ccc(OCCCN(Cc2ccccc2C(F)(F)F)c2ccc(C#N)c(C(F)(F)F)c2)cc1 | 4.55 |
| COc1ccc(NC(=O)NCC2CCCN(CCCCCNC(=O)/C=C/c3ccc(Cl)c(Cl)c3)C2)c(OC)c1 (stereo not given) | 0.18 |
| CCc1cn2c3c(cc(C(=O)N[C@@H](Cc4ccccc4)[C@H](O)CNC4CCCC4)cc13)N(C)S(=O)(=O)CC2 | 5.93 |
| O=C(NCCc1ccccc1F)c1cc(Br)cc(N2CCN(c3ccncc3)CC2)c1 | -0.08 |
| CC1(C)N=C(N)N=C(N)N1OCCCOc1cccc(C(=O)O)c1 | 3.22 |
| CC(C)(C)c1ccc(S(=O)(=O)Nc2cc(Cl)ccc2Cn2ccc(N3CCNCC3)nc2=O)cc1 | -1.02 |
